{"source": "PubChem BioAssay (NCATS)", "note": "Inconclusive results are not listed. A number with no mark means an inactive call. Active and inactive are the calls of the source. The call rests on the fitted dose curve; in most records, active means well fitted cell-killing curve with a large enough effect; inconclusive means small, poorly fitted or top-dose-only effect, or effect the other way; inactive means no such curve, though single readings can be large or run the other way. Potency means the concentration at half of the fitted maximal effect.", "data": [{"test": "Quantitative highthroughput screen to assess conditional lethalithy of SEM cells grown in RPMI1640 with unreated serum (RPMI+s) (AID 1963883); further: nearly all actives have a fitted effect of over 35% in size", "settings": "SEM B-ALL cells, CellTiter-Glo viability, 48 h; series mostly up to 45.8 µM; viability: at the top concentration", "text": "Assay Provider: Jason Cantor Ph.D.\nDepartment of Biochemistry\nUniversity of Wisconsin-Madison, Madison, WI, USA\nChemical screening studies have identified drug sensitivities across hundreds of cancer cell lines but most putative therapeutics fail to translate. Discovery and development of drug candidates in models that more accurately reflect nutrient levels in human blood is a major challenge. Here we performed high-throughput screens in conventional versus Human Plasma-Like Medium (HPLM) to identify compounds that were \"missed\" when screening using the artificial culture condition. Sets of conditional anticancer compounds spanned phases of clinical development and included non-oncology drugs were assessed. […] We also traced conditional phenotypes for several chemotherapeutics to availability of HPLM-specific metabolites and confirmed others for compounds whose reported targets are encoded by nonessential genes. Our findings establish generalizable strategies for exploiting conditional lethality in HPLM to reveal therapeutic candidates and mechanisms of action in cancer cells.\nDescribed herein are the results of each viability screens against three cell lines: NOMO1 (an acute myeloid leukemia cell line); P12-Ichikawa (a T-cell acute lymphoblastic leukemia); and SEM (a B-cell ALL). Each assay was screened using 3 different cell culture media: homemade human plasma-Like medium with 10% dialyzed fetal bovine serum (HPLM+ds); RPMI1640 with 10% untreated FBS and 5mM glucose (RPMI+s); and RPMI1640 with 10% dialyzed fetal bovine serum and 5 mM glucose (RPMI+ds).\nPROTOCOL TABLE (as described by Inglese J, Shamu CE and Guy RK. 2007)\nSEQUENCE No. (e.g., 1, 2, 3, etc.); […] (e.g., Cells, Incubation, Reagent, etc.); VALUE and DESCRIPTION.\n1; Cells; 5 uL; white, solid bottom 1536-well Greiner assay plate.\n2; Compounds; 23 nL; Kalypsis pin tool (Wako USA) equipped with a 1536-well pin head to transfer to the assay plates.\n3; Incubation; 48 hours; 37C incubation.\n4; Reagent; 3 uL; CellTiter Glo (Promega).\n5; Incubation; 5 min, room temperature\n6; Detection; Luminescence, Viewlux PerkinElmer.\nNOTES (numbers refer to Sequence numbers above)\n1. Briefly, 5 ul of cell reagent was dispensed using a Multidrop Combi Dispenser. The NOMO1 and SEM cells were plated at 500 cells/well and the P12-Ichikawa line at 1000 cells/well.\n2. After seeding the cells, 23 nL of MIPE 4.1 library compounds (in DMSO) were added to each plate using a Kalypsys 1536 Pintool dispenser. Bortezomib at final concentration of […] and DMSO were added to each plate as positive and negative controls respectively. For each screen, MIPE 4.1 compounds were added over an eleven-point concentration range […] in 3-fold dilutions.\n3. Each plate was covered with a stainless steel gasketed lid to prevent evaporation and incubated for 48 hour at 37C, 95% relative humidity, and 5% CO2.\n4-5. Three microliter CellTilter-GloTM luminescent substrate mix (Promega) reagent was added to the assay plate and incubated at room temperature for 5 min.\n6. The luminescence signal was measured using a ViewLux (PerkinElmer) multiplate reader with a 2 second exposure time per plate. Data for each compound were normalized as percent viability such that measurements for DMSO and the empty well controls in each plate were defined as 100% and 0%, respectively.", "values": [{"smiles": "Clc1ccc(-c2nc3sccn3c2C=NOCc2ccc(Cl)c(Cl)c2)cc1", "viability": "98%"}, {"smiles": "CCCCc1oc2ccccc2c1C(=O)c1cc(I)c(OCCN(CC)CC)c(I)c1", "viability": "91.2%"}, {"smiles": "CCN(CC)CC#CCOC(=O)C(O)(c1ccccc1)C1CCCCC1", "note": "(stereo not given)", "viability": "87%"}, {"smiles": "COc1ccc(C(=O)CC2(O)C(=O)Nc3c(Cl)ccc(Cl)c32)cc1", "note": "(stereo not given)", "Potency": "3720 nM (active)"}, {"smiles": "CNC(=O)c1ccc2c(C(=Nc3cccc(CN(C)C)c3)c3ccccc3)c(O)[nH]c2c1", "Potency": "935 nM (active)"}, {"smiles": "CC(C)Oc1ccc2c(=O)c(-c3ccccc3)coc2c1", "viability": "98.2%"}, {"smiles": "CN(C)CCC=C1c2ccccc2COc2ccc(CC(=O)O)cc21", "viability": "99.6%"}, {"smiles": "N#CC1(c2ccc(NC(=O)c3cccnc3NCc3ccncc3)cc2)CCCC1", "viability": "72.5%"}, {"smiles": "CC(C)c1ccc2oc3nc(N)c(C(=O)O)cc3c(=O)c2c1", "viability": "97.1%"}, {"smiles": "Oc1ccc(-c2ccc(-c3cc(Nc4cccc(CNC5CC5)c4)n[nH]3)cc2)c(O)c1", "Potency": "4690 nM (active)"}, {"smiles": "O=C(O)c1cccnc1", "Potency": "2960 nM (active)"}, {"smiles": "CC1(C)O[C@H]2CC(=O)OC[C@]23[C@H]2CC[C@@]4(C)[C@H](c5ccoc5)OC(=O)[C@H]5O[C@]54[C@]2(C)C(=O)C[C@@H]13", "viability": "90.7%"}, {"smiles": "NC1=N[C@H]2[C@H](CS[C@H]2CCCCC(=O)O)N1", "viability": "106% [at 23.2 µM]"}, {"smiles": "COc1cc(CCc2cc(NC(=O)c3ccc(N4C[C@@H](C)N[C@@H](C)C4)cc3)n[nH]2)cc(OC)c1", "Potency": "4690 nM (active)"}, {"smiles": "NCCS(=O)(=O)O", "viability": "108%"}, {"smiles": "N=c1ccn2c(n1)O[C@H]1[C@@H](O)[C@@H](CO)O[C@H]12", "Potency": "132 nM (active)"}, {"smiles": "C=C1C(=O)[C@@]23C(CC[C@@H]1[C@H]2O)[C@@]12CO[C@]3(O)[C@@H](O)[C@@H]1C(C)(C)CC[C@@H]2O", "note": "(stereo not given in full)", "Potency": "3720 nM (active)"}, {"smiles": "C[C@]12CC[C@@H]3c4ccc(O)cc4CC[C@H]3[C@H]1CC[C@H]2O", "Potency": "18700 nM (active)"}, {"smiles": "Cc1cc(Cl)ccc1OCCCC(=O)NO", "Potency": "10500 nM (active)"}, {"smiles": "CCCCCN=C(N)NN=Cc1c[nH]c2ccc(OC)cc12", "Potency": "11800 nM (active)"}, {"smiles": "CCc1nc(C(N)=O)c(Nc2ccc(N3CCC(N4CCN(C)CC4)CC3)c(OC)c2)nc1NC1CCOCC1", "Potency": "295 nM (active)"}, {"smiles": "COc1ccc([C@@H]2CC(=O)c3c(O)cc(O[C@@H]4O[C@H](CO[C@@H]5O[C@@H](C)[C@H](O)[C@@H](O)[C@@H]5O)[C@@H](O)[C@H](O)[C@@H]4O)cc3O2)cc1O", "viability": "111%"}, {"smiles": "Cc1nnc(NS(=O)(=O)c2ccc(N)cc2)s1", "Potency": "9350 nM (active)"}, {"smiles": "O=C(NCCO[N+](=O)[O-])c1cccnc1", "viability": "94%"}, {"smiles": "N=C(N=C(N)N)N1CCOCC1", "viability": "107%"}, {"smiles": "CC(C)NC[C@@H](C(=O)N1CCN(c2ncnc3c2[C@H](C)C[C@H]3O)CC1)c1ccc(Cl)cc1", "Potency": "296 nM (active)"}, {"smiles": "COc1cnc(NS(=O)(=O)c2ccc(N)cc2)nc1", "viability": "96.8%"}, {"smiles": "CC1(C)CC(=O)c2c(C(F)(F)F)nn(-c3ccc(C(N)=O)c(NC4CCC(OC(=O)CN)CC4)c3)c2C1", "note": "(stereo not given)", "Potency": "264 nM (active)"}, {"smiles": "Nc1ccccc1NC(=O)c1ccc(CNC(=O)OCc2cccnc2)cc1", "Potency": "743 nM (active)"}, {"smiles": "Cc1cccc(CN2CCN(C(c3ccccc3)c3ccc(Cl)cc3)CC2)c1", "note": "(stereo not given)", "viability": "101%"}, {"smiles": "CCCc1nc2c(C)cc(-c3nc4ccccc4n3C)cc2n1Cc1ccc(-c2ccccc2C(=O)O)cc1", "viability": "104%"}, {"smiles": "COCCCOc1ccnc(CS(=O)c2nc3ccccc3[nH]2)c1C", "note": "(stereo not given)", "viability": "90.1%"}, {"smiles": "COC1=C(OC)C(=O)C(CCCCCCCCCCO)=C(C)C1=O", "viability": "67.6%"}, {"smiles": "C[C@H](NC(=O)[C@@H](O)c1cc(F)cc(F)c1)C(=O)N[C@@H]1C(=O)N(C)c2ccccc2-c2ccccc21", "viability": "87.6%"}, {"smiles": "CCn1cc(C(=O)O)c(=O)c2cc(F)c(N3CCNC(C)C3)c(F)c21", "note": "(stereo not given)", "viability": "89.4%"}, {"smiles": "Cn1cc(-c2ccc3nnc(C(F)(F)c4ccc5ncccc5c4)n3n2)cn1", "viability": "71.6%"}, {"smiles": "O=c1cc(-c2ccc(O)c(O)c2)oc2cc(O)cc(O)c12", "viability": "106%"}, {"smiles": "CCN(CC)CCNC(=O)c1ccc2nc(-c3ccccc3)c(-c3ccc(CN4CCC(n5c(=O)[nH]c6ccccc65)CC4)cc3)nc2c1", "Potency": "52.6 nM (active)"}, {"smiles": "Cc1c(-c2ccnn2C)cc(C(=O)NCc2ccc(S(C)(=O)=O)cn2)c(=O)n1-c1cccc(C(F)(F)F)c1", "viability": "94.5%"}, {"smiles": "CC[C@@H]1C(=O)N(C)c2cnc(Nc3ccc(C(=O)NC4CCC(N5CCN(CC6CC6)CC5)CC4)cc3OC)nc2N1C(C)C", "note": "(stereo not given in full)", "Potency": "83.3 nM (active)"}]}]}
